# Data taken from PubChem BioAssay (Tox21).
# Records with an inconclusive call do not appear. Unmarked numbers belong to inactive results. Calls of active or inactive are those of the source. Calls follow the shape of the dose curve; as a rule, active = well fitted cell-killing curve with a large enough effect in the repeat runs; inconclusive = weak or mixed curves, or effect the other way; inactive = flat fitted curve, though single readings scatter.
# Assay: qHTS RealTime-Glo MT Cell Viability Assay in HEK293 cells - 8 hour (AID 1224887); also: nearly all actives have a fitted effect of over 50% in size; as to activity change, negative = cytotoxicity: top concentration of the series differs between compounds
# Conditions: RealTime-Glo luminescence; series mostly up to 76.8 µM; activity change, negative = cytotoxicity: at the top concentration
# Text: U.S. Tox21 Program National Center for Advancing Translational Sciences [NCATS] NIH Chemical Genomics Center [NCGC] U.S. Environmental Protection Agency [EPA] National Institutes of Environmental Health Sciences [NIEHS] National Toxicology Program [NTP] U.S. Food and Drug Administration [FDA] Tox21 Assay Overview: Measure of cell viability is critical in the cell-base assay. Analysis of cell viability is necessary for the characterization of cell responses to cytotoxic drugs and environmental stress. A RealTime-Glo MT Cell Viability Assay to monitor cell viability in real time of continues cell culture during 40 hours of compound treatment was used to screen Tox21 10K library compounds in Hek293 cells. The RealTime-Glo MT Cell Viability Assay is a nonlytic, homogeneous, bioluminescent method to measure cell viability in real time using a simple, plate-based method. The assay involves adding NanoLuc luciferase and a cell-permeant prosubstrate to cells in culture. Viable cells reduce the proprietary prosubstrate to generate a substrate for NanoLuc luciferase. This substrate diffuses from cells into the surrounding culture medium, where it is rapidly used by the NanoLuc Enzyme to produce a luminescent signal. The signal correlates with the number of viable cells, making the assay well suited for cytotoxicity studies.
# Tox21 Assay Protocol Summary: The mixture of Hek293 cell suspension and reagents were dispensed at 600cells/6 ul/well in 1536-well tissue culture treated black solid bottom plates using a Multidrop dispenser. After the assay plates were incubated at a 37 C/5% CO2 incubator for 5 hours, 23 nL of compounds dissolved in DMSO, positive and negative controls was transferred to the assay plate by a pintool work station. The plates were incubated at 37 C for 40 hours. The luminescence intensity were measured at 0h, 8h, 16h, 24h, 32h and 40h time points using ViewLux plate reader during compound treatment.
# % is scaled to controls: 0 for no effect and ±100 for the full control effect; potency is read from the fitted curve at half-maximal effect.
Compound,"activity change, negative = cytotoxicity",Potency
c1ccc(CNCc2ccccc2)cc1,3.11%,–
O=C(O)/C=C/c1cnc[nH]1,0.462%,–
O=c1c2ccccc2nnn1CCl,3.03%,–
CC(=O)OCCc1ccccc1,2.52%,–
CC(C)(C)c1cc(O)c(C(C)(C)C)cc1O,–,15.5 µM (active)
Nc1nc(N)c(-c2ccccc2)s1,4.85% [at 35.3 µM],–
CCOc1ccc(NC(=O)CC(C)=O)cc1,-0.983%,–
CN(C(=O)CCCOc1ccc2[nH]c(=O)ccc2c1)C1CCCCC1,-27.3% [at 35.3 µM],–
CC(=O)/C(C)=C/C1C(C)=CCCC1(C)C (stereo not given),-21.6%,–
CCN(CC)CCNC(C(=O)OCCC(C)C)c1ccccc1 (stereo not given),1.89% [at 35.3 µM],–
C=C(C)C(=O)OCCOc1ccccc1,3.18%,–
CCc1nn(C2CCCCC2)c2cc(C3(C#N)CCC(C(=O)O)CC3)ccc12 (stereo not given),6.58%,–
CCCCC(CC)(CO)CO,0.0282%,–
CC(C)NCC(O)COc1ccc(CC(N)=O)cc1 (stereo not given),-1.22%,–
O=C(O)Cn1c(C(=O)Nc2nc(-c3ccccc3Cl)cs2)cc2ccccc21,2.29% [at 35.3 µM],–
CC(=O)OC/C=C/c1ccccc1,1.44%,–
CCCCCCCCCCCCC(=O)O,8.19%,–
Cc1ccc(O)c([C@H](CCN(C(C)C)C(C)C)c2ccccc2)c1,-1.2% [at 35.3 µM],–
CC(C)c1cccc(C(C)C)c1NC(=O)NS(=O)(=O)c1cc(C(C)(C)O)co1,3.16%,–
CC1=CC(=O)/C(=C(/C)O)C(=O)O1,2.01%,–

Compound,"activity change, negative = cytotoxicity",Potency
CCC(C)N(C)C(=O)c1cc2ccccc2c(-c2ccccc2Cl)n1 (stereo not given),-22.4% [at 35.3 µM],–
CCN1CCC[C@H]1CNC(=O)c1c(OC)ccc(Br)c1OC,12.6% [at 35.3 µM],–
CC(C)CCCC(C)CCO (stereo not given),8.96%,–
CN1CCC[C@@H]1c1cccnc1,0.805% [at 35.3 µM],–
C=C(C)C(=O)OC(C)C,3.84%,–
Nc1nc(CC(=O)O)cs1,-5.82%,–
C[C@H](CCC(=O)O)[C@H]1CC[C@H]2[C@@H]3[C@H](O)C[C@@H]4C[C@H](O)CC[C@]4(C)[C@H]3CC[C@]12C,-11.9%,–
CNCC[C@@H](Oc1ccccc1C)c1ccccc1,1.39% [at 35.3 µM],–
O=C(O)Cc1sc(-c2ccccc2)nc1-c1ccc(Cl)cc1,5.64% [at 35.3 µM],–
ClC(Cl)(Cl)c1ccc(C(Cl)(Cl)Cl)cc1,-13.5%,–
C=C(C)C(=O)OCCN(C)C,3.4%,–
O=C(NN1CCCC1)NS(=O)(=O)c1ccc(Cl)cc1,8.14% [at 35.3 µM],–
Cc1cc(CC(=O)O)c(C)n1-c1ccc(Cl)cc1,2% [at 35.3 µM],–
OCCC1CCCCN1 (stereo not given),19.7%,–
CC(C)=CCCC(C)CC=O (stereo not given),4.78%,–
O=[N+]([O-])c1cc[n+]([O-])cc1,-3.32%,–
CC[C@H](C)[C@@H](C(=O)O)n1sc2ccccc2c1=O,5.01%,–
COC(=O)CSc1cc(N=c2sc(=O)n3n2CCCC3)c(F)cc1Cl,1.27%,–
Nc1ccc(C(=O)Nc2ccccc2N)cc1,6.19% [at 35.3 µM],–
CCN(CC)CCOC(=O)C1(c2ccccc2)CCCC1,4.66% [at 35.3 µM],–
